The record followed here is PubChem BioAssay (EPA / NIEHS).

Calls of active or inactive are those of the source. Rule for the calls: active = hit-call score of the fitted dose curve at least 0.9, where 1 is the maximum; inactive = score below 0.9.

Sequence of Transcription factor Sp1 (Homo sapiens) (P08047 whole entry, looked up): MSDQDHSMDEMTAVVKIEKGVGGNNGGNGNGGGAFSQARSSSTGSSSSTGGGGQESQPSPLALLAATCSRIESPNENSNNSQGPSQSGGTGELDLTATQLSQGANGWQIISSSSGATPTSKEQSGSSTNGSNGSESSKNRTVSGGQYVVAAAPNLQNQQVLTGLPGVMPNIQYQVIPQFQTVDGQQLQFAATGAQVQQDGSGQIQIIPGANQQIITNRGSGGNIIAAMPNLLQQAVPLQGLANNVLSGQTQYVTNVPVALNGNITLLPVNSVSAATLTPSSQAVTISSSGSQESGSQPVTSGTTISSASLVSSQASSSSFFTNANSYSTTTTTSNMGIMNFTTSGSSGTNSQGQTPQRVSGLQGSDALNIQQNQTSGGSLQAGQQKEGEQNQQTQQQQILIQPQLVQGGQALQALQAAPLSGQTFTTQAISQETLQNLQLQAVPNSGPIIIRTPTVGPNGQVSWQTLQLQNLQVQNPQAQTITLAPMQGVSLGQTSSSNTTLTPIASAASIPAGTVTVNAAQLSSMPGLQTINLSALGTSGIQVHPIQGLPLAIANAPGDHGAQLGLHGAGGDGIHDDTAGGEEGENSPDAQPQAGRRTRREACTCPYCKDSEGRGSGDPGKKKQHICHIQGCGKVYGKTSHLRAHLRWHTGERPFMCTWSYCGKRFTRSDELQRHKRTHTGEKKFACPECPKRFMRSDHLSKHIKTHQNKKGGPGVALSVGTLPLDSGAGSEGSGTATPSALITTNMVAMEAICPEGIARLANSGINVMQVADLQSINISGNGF

The first experiment has as its target Transcription factor Sp1 (Homo sapiens) (UniProt P08047). In words: ATG_Sp1_CIS: Attagene CIS-FACTORIAL HepG2 Assay for human Specificity Protein 1 (Sp1) (AID 2282961). The note with it: HepG2 Sp1 cis-reporter transcription, actives raise or lower the signal. Put shortly: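 Transient MRTU-transfected HepG2, 24 h compound exposure. Total RNA → oligo(dT) RT → PCR of reporter → 6-FAM primer extension → HpaI digest → CE. Endpoint fitted both directions vs DMSO.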
For `CCCCC(CC)COC(=O)/C=C\C(=O)OCC(CC)CCCC` (stereo not given), the result was inactive.
Consider `O=C(O)C[C@H](O)C[C@H](O)/C=C/c1c(C2CC2)nc2ccccc2c1-c1ccc(F)cc1`, for which the outcome was inactive.
On the same count and under the same terms, the value for `O=P(c1ccccc1)(c1ccccc1)c1ccccc1` was “inactive”; that for `CC(=O)Nc1ccc(C)cc1C` was “inactive”.
As to `COC(=O)Cc1cccc2ccccc12`, the molecule was classed as inactive.
Still for that read-out and setting: the value for `O=C(O)c1cn(C2CC2)c2cc(N3CCNCC3)c(F)cc2c1=O` was “inactive”.
With `CCCCCCCCCCCCN(CCCCCCCCCCCC)CCCCCCCCCCCC`, the molecule was classed as inactive.
The same measure, in the same setting: the value for `CSc1nnc(C(C)(C)C)c(=O)[nH]1` was “inactive”; that for `CC(=O)O[C@]1(C(C)=O)CC[C@H]2[C@@H]3C[C@H](C)C4=CC(=O)CC[C@]4(C)[C@H]3CC[C@@]21C` was “inactive”; that for `Nc1cccc(S(=O)(=O)c2cccc(N)c2)c1` was “inactive”.
Still for that read-out and setting: the value for `CCCCCCCCC` was “inactive”.
Still for that read-out and setting: the value for `CC(C)(COC(=O)c1ccccc1)COC(=O)c1ccccc1` was “inactive”; that for `C=CCOC(=O)CCC1CCCCC1` was “inactive”.
As for `COc1cccc(OC)c1`, the result was inactive.
Consider `O=C(O)c1snc(Cl)c1Cl`, for which the call was inactive.
Still for that read-out and setting: with `O=C(O)COCCN1CCN(C(c2ccccc2)c2ccc(Cl)cc2)CC1` (stereo not given) the entry was “inactive”; with `CN1[C@@H]2CC(OC(=O)[C@H](CO)c3ccccc3)C[C@H]1[C@@H]1O[C@@H]12` (stereo not given in full), “inactive”.
Still for that read-out and setting: with `CCc1c(C)cc(N)c(CC)c1N` the entry was “inactive”; with `CCCCC[Si](OCC)(OCC)OCC`, “inactive”; with `CCCc1c(OCCCOc2ccc(OCC(=O)O)cc2)ccc(C(C)=O)c1O`, “inactive”.
As to `CCCOCC(C)O` (stereo not given), the molecule was classed as inactive.
Same read-out and setting: the value for `CNCCO` was “inactive”; that for `CCC(C)(O)CCC=C(C)C` (stereo not given) was “inactive”; that for `O=C(O)c1cccc([N+](=O)[O-])c1` was “inactive”.
For the molecule `C=CC(=O)OCCn1c(=O)n(CCOC(=O)C=C)c(=O)n(CCOC(=O)C=C)c1=O`, the AC50 is 8.63 µM (active).
In the case of `O=Nc1ccc(Nc2ccccc2)cc1`, the half-maximal activity concentration (AC50) is 55 µM (active).
On to `O=c1[nH]c(=O)n([C@H]2CCCO2)cc1F`, for which the outcome was inactive.

Test system in another experiment: not listed separately
In words: ATG_SREBP_CIS: Attagene CIS-FACTORIAL HepG2 Assay for human Sterol Regulatory Element Binding (SREBP) (AID 2282962). The note with it: HepG2 Attagene cis-factorial SREBP reporter, mRNA; actives raise or lower the signal. Put shortly: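 HepG2 cells transiently transfected with multiplexed cis-promoter reporter units sensing endogenous transcription factors; reporter mRNA measured 24 h after dosing by RT-PCR, 6-FAM labeling, HpaI digestion and capillary electrophoresis. Bidirectional fit versus DMSO.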
Turning to `CCCCC(CC)COC(=O)/C=C\C(=O)OCC(CC)CCCC` (stereo not given), the call was inactive.
Consider `O=C(O)C[C@H](O)C[C@H](O)/C=C/c1c(C2CC2)nc2ccccc2c1-c1ccc(F)cc1`, for which the AC50 was 0.0712 µM (active).
Take `O=P(c1ccccc1)(c1ccccc1)c1ccccc1`: the result was inactive.
On the same count and under the same terms, with `CC(=O)Nc1ccc(C)cc1C` the entry was “inactive”; with `COC(=O)Cc1cccc2ccccc12`, “inactive”; with `CC(=O)Nc1ccccc1O`, “inactive”.
Same read-out and setting: the value for `O=C(O)c1cn(C2CC2)c2cc(N3CCNCC3)c(F)cc2c1=O` was “inactive”.
With `CCCCCCCCCCCCN(CCCCCCCCCCCC)CCCCCCCCCCCC`, the outcome was inactive.
Same read-out and setting: the value for `CSc1nnc(C(C)(C)C)c(=O)[nH]1` was “inactive”.
Regarding `CC(=O)O[C@]1(C(C)=O)CC[C@H]2[C@@H]3C[C@H](C)C4=CC(=O)CC[C@]4(C)[C@H]3CC[C@@]21C`, the molecule was called inactive.
Same read-out and setting: with `CC[Si](OC(C)=O)(OC(C)=O)OC(C)=O` the entry was “inactive”; with `Nc1cccc(S(=O)(=O)c2cccc(N)c2)c1`, “inactive”.
Same read-out and setting: the value for `CCCCCCCCC` was “inactive”; that for `CC(C)(COC(=O)c1ccccc1)COC(=O)c1ccccc1` was “inactive”; that for `C=CCOC(=O)CCC1CCCCC1` was “inactive”.
On the same count and under the same terms, the value for `COc1cccc(OC)c1` was “inactive”; that for `O=C(O)c1snc(Cl)c1Cl` was “inactive”.
On to `O=C(O)COCCN1CCN(C(c2ccccc2)c2ccc(Cl)cc2)CC1` (stereo not given), for which the molecule was classed as inactive.
Turning to `CN1[C@@H]2CC(OC(=O)[C@H](CO)c3ccccc3)C[C@H]1[C@@H]1O[C@@H]12` (stereo not given in full), the call was inactive.
The same measure, in the same setting: the value for `C[Si](O[Si](C)(C)C)O[Si](C)(C)C` was “inactive”.
As to `CCc1c(C)cc(N)c(CC)c1N`, the molecule was called inactive.
Consider `CC(=O)[O][Al][O]C(C)=O`, for which the call was inactive.
The same measure, in the same setting: the value for `CCCCCCCCCCCCCOS(=O)(=O)O` was “inactive”.
Consider `CCCCC[Si](OCC)(OCC)OCC`, for which the result was inactive.
Still for that read-out and setting: the value for `Cc1ccc2ccccc2n1` was “inactive”.
The same measure, in the same setting: with `CC(C)(C)NC(N)=O` the entry was “inactive”; with `CCCc1c(OCCCOc2ccc(OCC(=O)O)cc2)ccc(C(C)=O)c1O`, “inactive”.
On to `CCCOCC(C)O` (stereo not given), for which the molecule was classed as inactive.
The same measure, in the same setting: the value for `CNCCO` was “inactive”; that for `CCC(C)(O)CCC=C(C)C` (stereo not given) was “inactive”.
On the same count and under the same terms, with `COc1cc(C(C)(C)C)c(O)c(C(C)(C)C)c1` the entry was “inactive”; with `Clc1ccc(Cl)c(Cl)c1Cl`, “inactive”; with `O=C(O)c1cccc([N+](=O)[O-])c1`, “inactive”.
The same measure, in the same setting: with `C=CC(=O)OCCn1c(=O)n(CCOC(=O)C=C)c(=O)n(CCOC(=O)C=C)c1=O` the entry was “inactive”.
As for `Clc1nc(C(Cl)(Cl)Cl)c(Cl)c(Cl)c1Cl`, the AC50 was 52.5 µM (active).
The same measure, in the same setting: the value for `O=Nc1ccc(Nc2ccccc2)cc1` was 33.4 µM (active).
On to `N#Cc1ccccc1`, for which the call was inactive.
Still for that read-out and setting: the value for `O=c1[nH]c(=O)n([C@H]2CCCO2)cc1F` was “inactive”.

Usually AC50 stands for the concentration giving half of the maximal activity seen.
